# Experimental data reported in the supplement of paper PMC12632987.
# Whole data set: some 1,800 sequences, median “median log2 fold change of GCK-ALFA target abundance (FLAG IP / Myc IP barcode read proportion)” near 0.14, cut for the lowest 2% near -0.84. The sample as a whole holds a higher share of the lowest values than the screen did.
# T1: TRAF2, Q12933
# T1 chain: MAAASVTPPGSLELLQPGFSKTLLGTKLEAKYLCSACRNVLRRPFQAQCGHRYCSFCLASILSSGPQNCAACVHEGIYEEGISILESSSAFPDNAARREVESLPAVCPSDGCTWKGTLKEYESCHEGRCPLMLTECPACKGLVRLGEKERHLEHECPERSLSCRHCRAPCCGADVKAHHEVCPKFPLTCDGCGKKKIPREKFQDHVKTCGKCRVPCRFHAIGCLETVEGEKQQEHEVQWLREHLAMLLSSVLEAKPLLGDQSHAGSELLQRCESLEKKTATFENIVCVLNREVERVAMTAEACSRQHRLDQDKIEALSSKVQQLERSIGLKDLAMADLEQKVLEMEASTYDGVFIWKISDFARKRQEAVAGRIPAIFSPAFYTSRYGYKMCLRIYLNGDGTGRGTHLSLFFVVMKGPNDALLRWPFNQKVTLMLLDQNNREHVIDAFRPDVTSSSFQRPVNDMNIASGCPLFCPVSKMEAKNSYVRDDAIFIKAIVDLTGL
# B1: traf2_out_11_131_660 (protein)
# chain: MDAVATARSAAERVDALLALAETLSPEERHRLALHALDTIEAVAEYLTSHVSTMTKEEVKEAARILREARDRVLALDPRVAPEAAEVEEAIKKLLEAAEE
# B2: traf2_out_12_161_940 (protein)
# chain: SSEHFQELSDVANKAFDKAQEIVDRVAEVSPALRPTFLAVARSLTLPVEEARAILDAAIAAHEAELTPEQLAEVRALGDELLAIQKEAQEEIKKIQEKYR
# B3: traf2_out_3_89_2294 (protein)
# chain: SMEQEKKLEEMRKRMEAYLRGFERSARWVARQMVADGMSLDTIRGVLEAARTALLEVLRESAEEAGLSPEQIEELVEEARERLERIVEEVVEEARREREA
# B4: traf2_out_16_171_1431 (protein)
# chain: SAEEKEKALKEEIDKERDDIIERMETAVEVTPLISKETGLTVEQIAKGFRSTMDDRIEALKKKYEEAAKTASEEVKKYMKERLEEIEKAKEEALKKILEI
# B5: traf2_out_13_95_1115 (protein)
# chain: SKELAEKIMEISDKALDQANALLDALEAKIKASGKLAPEVAAALAAAKKSTISTAIHTLKELAKKYPEFKADFEATIAQLEQIRRDAGREVAKLIKEEKE
# B6: traf2_out_16_104_1404 (protein)
# chain: AEAKQAEFDAIIAELEAIADKLQKIANKLYKLYLKADPETKVKLSDALVKASEARRAALEAAERAREARETGGDLAEARAALAKAKEEAAKVEKEVKELE
# B7: traf2_out_17_162_1515 (protein)
# chain: SALEEELAKLEKELKKIEKELKELKEKLKDLDKMSKEELTDLLVEASEARRRALELAERLEELKPEIGEERAGKLIAEARKLAEELQKIANKIYKKLEEK
# B8: traf2_out_14_149_1232 (protein)
# chain: SAEQEKLRAAAEINAEIAAALDEVLALLDAGKVEEAKALLRATIAELRARGAAHGITVSGLFVLEEILALLDTDVEAAKAAAAAARARARNAAEAFREMA
# Biological target: T1, TRAF2, Q12933
# Experiment: median log2 fold change of GCK-ALFA target abundance (FLAG IP / Myc IP barcode read proportion) (log2 ratio); each designed protein is fused to an ALFA-tag nanobody in HEK293 cells to bring the named protein to FLAG-tagged glucokinase (GCK); Myc marks an untargeted standard; higher = target protein stabilised (more abundant)
# Settings: target protein: 3xFLAG-MCP-GCK-ALFA reporter; HEK293 landing pad (RPLP)
# Method in brief: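 HEK293 landing-pad cells received a recombined binder library fused to the ALFA nanobody and were induced with 2 μg mL^−1 doxycycline, then transfected with a plasmid encoding a FLAG-tagged target and a Myc-tagged standard. Lysates were collected after 48 h for anti-FLAG and anti-Myc immunoprecipitation, and the circular RNA barcodes were reverse transcribed, amplified and sequenced. Target abundance for each binder is the median log2 ratio of FLAG to Myc barcode read proportions. Barcodes had to reach a proportion of at least 10^−7 in both replicates, each binder needed at least 3 barcodes per replicate, a pseudocount of 10^−6 was applied, and the two replicates were pooled.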
row,Binder,median log2 fold change
1,B1,0.0927
2,B2,-1.56
3,B3,-0.433
4,B4,0.175
5,B5,-0.178
6,B6,0.341
7,B7,0.222
8,B8,0.339
